According to PMC4336329 (PLoS ONE, 2015):
Out of some 310,000 compounds screened, about 14,000 (4.5%) showed an effect of 50% or more. The effect is printed as a negative number. Only a selection was taken, and strong results are over-represented in it overall.

What follows are compounds tested against human ether-à-go-go-related gene (hERG) potassium channel (human, UniProt Q12809) (assay: primary screen, population patch clamp on CHO cells stably expressing hERG; higher = less effect of the substance).
Sequence of human ether-à-go-go-related gene (hERG) potassium channel (Q12809 whole entry, looked up): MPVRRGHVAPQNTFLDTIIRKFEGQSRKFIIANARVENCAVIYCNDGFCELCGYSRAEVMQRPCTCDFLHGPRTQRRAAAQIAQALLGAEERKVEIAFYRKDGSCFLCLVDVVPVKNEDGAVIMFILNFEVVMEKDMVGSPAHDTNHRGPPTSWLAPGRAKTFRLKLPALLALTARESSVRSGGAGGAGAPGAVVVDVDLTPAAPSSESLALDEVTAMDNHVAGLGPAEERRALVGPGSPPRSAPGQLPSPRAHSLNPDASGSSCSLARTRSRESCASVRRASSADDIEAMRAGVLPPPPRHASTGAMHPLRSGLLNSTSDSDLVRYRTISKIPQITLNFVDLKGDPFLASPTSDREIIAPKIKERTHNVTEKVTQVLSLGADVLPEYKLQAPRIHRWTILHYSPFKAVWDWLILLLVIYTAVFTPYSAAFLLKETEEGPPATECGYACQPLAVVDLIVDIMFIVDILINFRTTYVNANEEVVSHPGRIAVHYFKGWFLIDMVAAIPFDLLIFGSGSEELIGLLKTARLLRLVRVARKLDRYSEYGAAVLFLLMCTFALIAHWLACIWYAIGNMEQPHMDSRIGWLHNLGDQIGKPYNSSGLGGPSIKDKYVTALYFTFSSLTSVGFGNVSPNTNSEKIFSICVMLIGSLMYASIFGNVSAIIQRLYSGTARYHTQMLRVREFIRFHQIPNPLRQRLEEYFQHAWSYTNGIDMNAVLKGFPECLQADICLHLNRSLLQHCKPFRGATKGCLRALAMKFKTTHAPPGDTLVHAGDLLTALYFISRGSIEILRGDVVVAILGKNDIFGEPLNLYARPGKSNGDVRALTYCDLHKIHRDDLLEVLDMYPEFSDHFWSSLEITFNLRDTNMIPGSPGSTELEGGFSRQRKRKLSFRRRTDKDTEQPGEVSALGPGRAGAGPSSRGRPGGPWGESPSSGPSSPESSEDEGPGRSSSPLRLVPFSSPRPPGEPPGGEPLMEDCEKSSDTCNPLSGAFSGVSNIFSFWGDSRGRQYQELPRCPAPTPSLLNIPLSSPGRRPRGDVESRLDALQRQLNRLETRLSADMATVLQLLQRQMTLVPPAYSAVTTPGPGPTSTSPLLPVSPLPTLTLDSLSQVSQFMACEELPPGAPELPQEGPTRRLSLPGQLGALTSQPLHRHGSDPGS
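Also: peak tail current of the secondary pulse compared with the same well before compound.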

Compared with Cc1ccc(C2(C)NC(=O)N(CC(=O)NC(C)c3ccccc3)C2=O)cc1 (centres unmarked), Cc1ccsc1CN(C)C(=O)CN1C(=O)NC(c2ccccc2)(c2ccccc2)C1=O is lower in “hERG current change (%, negative = inhibition) at 10uM” value: 11.7% for the first, -21.5% for the second.

First: CC(C)(C)c1ccc(OCCC(=O)OCC(=O)NC(=O)NC2CCCC2)cc1
Second: CC1CCCC(NC(=O)COC(=O)Cc2c[nH]c3ccccc23)C1C (centres unmarked)
The “hERG current change (%, negative = inhibition) at 10uM” value of the first is higher: 10.7% for the first, -14% for the second.

Compared with COc1ccc(NC(C)=O)cc1NC(=O)CSc1nnc(-c2ccccn2)n1C, O=C(CSc1nnnn1C1CC2C=CC1C2)Nc1ccc(C(=O)O)cc1 (centres unmarked) is higher in “hERG current change (%, negative = inhibition) at 10uM” value: -7.69% for the first, -6.04% for the second.

Going from CCOC(=O)c1c(C)n(C)c2ccc(OCC(O)CN3CCCCCC3)cc12.Cl (centres unmarked) to Cl.OC(COCc1ccc(Cl)cc1)CN1CCCCC1 (centres unmarked), the “hERG current change (%, negative = inhibition) at 10uM” value falls from -18.4% to -35.8%.

Compared with NNC(=O)c1n[nH]c2c1CC(C1CCCCC1)CC2 (centres unmarked), CCS(=O)(=O)N1CCCC(C(=O)NC2CCC(C)CC2)C1 (centres unmarked) is lower in “hERG current change (%, negative = inhibition) at 10uM” value: 10.8% for the first, 6.05% for the second.

Compared with CCOCCn1c(C(C)O)nc2ccccc21 (centres unmarked), CCn1c(C)nc2cc(C(=O)OC)ccc21 is higher in “hERG current change (%, negative = inhibition) at 10uM” value: 11.7% for the first, 14.3% for the second.

Going from Cc1cc(Cl)nc(-n2nc(C)cc2C)n1 to Cc1ccc(S(=O)(=O)n2c(C)nc3cc(C)ccc32)cc1, the “hERG current change (%, negative = inhibition) at 10uM” value falls from 2.6% to -3.01%.

Going from Cl.OC(COCc1ccc(Cl)cc1)CN1CCc2ccccc2C1 (centres unmarked) to Cl.OC(COCc1ccccc1)CN1CCc2ccccc2C1 (centres unmarked), the “hERG current change (%, negative = inhibition) at 10uM” value rises from -70.4% to -25.7%.

First: COc1ccc(COCC(O)CN2CCc3ccccc3C2)cc1OC.Cl (centres unmarked)
Second: Cl.OC(COCc1ccccc1)CN1CCCC1 (centres unmarked)
The “hERG current change (%, negative = inhibition) at 10uM” value of the first is higher: 1.52% for the first, -6.03% for the second.

Compared with O=C(O)C(=O)O.OC(COCc1ccc(Cl)cc1)CN1CC=C(c2ccccc2)CC1 (centres unmarked), CC(=O)c1cccc(OCC(O)CN2CC=C(c3ccccc3)CC2)c1.O=C(O)C(=O)O (centres unmarked) is higher in “hERG current change (%, negative = inhibition) at 10uM” value: -77.2% for the first, -68.9% for the second.

Compared with OC(CN1CC=C(c2ccccc2)CC1)c1ccccc1 (centres unmarked), O=S(=O)(c1ccccc1)c1cnc(-c2ccccc2)nc1N1CCCC1 is higher in “hERG current change (%, negative = inhibition) at 10uM” value: -33% for the first, 41.8% for the second.

Going from CCOC(=O)C1CCN(CC(O)COCc2ccc(Cl)cc2)CC1.Cl (centres unmarked) to CCOC(=O)C1CCN(CC(O)COCc2ccc3c(c2)OCO3)CC1.Cl (centres unmarked), the “hERG current change (%, negative = inhibition) at 10uM” value rises from -79.2% to -46%.

Compared with OC(COCc1ccc(Cl)cc1)CN1CCN(CC(O)COCc2ccc(Cl)cc2)CC1 (centres unmarked), NC(=O)C1CCCN(CC(O)COCc2ccc(Cl)cc2)C1.O=C(O)C(=O)O (centres unmarked) is higher in “hERG current change (%, negative = inhibition) at 10uM” value: -75.2% for the first, -8.86% for the second.

Compared with CCOC(=O)C1CCN(CC(O)COCc2ccccc2)CC1.O=C(O)C(=O)O (centres unmarked), COc1cccc(OCC(O)CN2CCN(C)CC2)c1.O=C(O)C(=O)O (centres unmarked) is higher in “hERG current change (%, negative = inhibition) at 10uM” value: -31.1% for the first, 16.2% for the second.

Going from O=C(NCC(=O)N1CCCCCC1)c1ccc(Br)cc1 to c1ccc2c(N3CCCCCC3)nc(-c3ccncc3)nc2c1, the “hERG current change (%, negative = inhibition) at 10uM” value falls from -7.84% to -34.5%.

First: CCOP(=O)(OCC)c1nc(-c2cccc3ccccc23)oc1NCc1ccccc1
Second: NC(=S)N/N=C\c1c(OCc2ccccc2Cl)ccc2ccccc12
The “hERG current change (%, negative = inhibition) at 10uM” value of the first is higher: 10.2% for the first, -2.61% for the second.

Going from O=C(CN1CCc2ccccc2C1)Nc1cc(S(=O)(=O)N2CCOCC2)ccc1N1CCCC1 to O=[N+]([O-])c1cc(Cl)cc(/C=N/NC(=S)Nc2ccc(S(=O)(=O)N3CCOCC3)cc2)c1O, the “hERG current change (%, negative = inhibition) at 10uM” value rises from 0.983% to 14.3%.

Going from O=C(N/N=C/C=C/c1ccccc1)c1cnccn1 to COC(=O)/C(=C\C=C\c1ccccc1)NC(=O)c1ccccc1, the “hERG current change (%, negative = inhibition) at 10uM” value rises from 6.57% to 8.85%.

First: Cc1noc(C)c1S(=O)(=O)Nc1ccc(C(=O)N2CCC(C)CC2)cc1
Second: CCOC(=O)C1CCN(S(=O)(=O)Cc2ccc(Cl)cc2)CC1
The “hERG current change (%, negative = inhibition) at 10uM” value of the first is lower: -4.35% for the first, 1.25% for the second.

Compared with CC(=O)c1cccc(OCC(O)CN2CCN(S(=O)(=O)c3c(F)cccc3F)CC2)c1.O=C(O)C(=O)O (centres unmarked), CC(=O)c1ccc(S(=O)(=O)N2CCN(c3nc(-c4cccnc4)nc4ccccc34)CC2)cc1 is lower in “hERG current change (%, negative = inhibition) at 10uM” value: -31% for the first, -40.4% for the second.

Going from CCOC(=O)C1CCC(CNCc2ccc(Cl)cc2)CC1 (centres unmarked) to CCOC(=O)C1CCC(CNCc2ccccc2C)CC1.Cl (centres unmarked), the “hERG current change (%, negative = inhibition) at 10uM” value rises from -69.2% to -24.4%.

Compared with CCOc1ccc(Oc2ccc(Cl)cc2N)cc1.Cl, Cc1ccc(S(=O)CCNC(=O)Cc2ccc(Cl)cc2)cc1 (centres unmarked) is lower in “hERG current change (%, negative = inhibition) at 10uM” value: 2.9% for the first, -8.83% for the second.

Going from Cc1ccc2nc3c(c(C(=O)OC4CCOC4=O)c2c1)CCCC3 (centres unmarked) to CCOC(=O)C1CCN(c2nc(-c3ccc(C)cc3)nc3ccccc23)CC1, the “hERG current change (%, negative = inhibition) at 10uM” value rises from -0.191% to 15.4%.

Compared with CN1CCN(c2nc(-c3cccc([N+](=O)[O-])c3)nc3ccccc23)CC1, CN1CCN(c2nc(-c3cccnc3)nc3ccccc23)CC1 is lower in “hERG current change (%, negative = inhibition) at 10uM” value: -48.4% for the first, -48.5% for the second.

Compared with COc1ccc(S(=O)(=O)N2CCN(c3nc(-c4cccnc4)nc4ccccc34)CC2)cc1, O=S(=O)(c1ccc(F)cc1)N1CCN(c2nc(-c3cccnc3)nc3ccccc23)CC1 is lower in “hERG current change (%, negative = inhibition) at 10uM” value: -39% for the first, -72% for the second.

Compared with CCOC(=O)C1CCN(c2nc(-c3ccc(Br)cc3)nc3ccccc23)CC1, NC(=O)C1CCN(c2nc(-c3ccccc3)nc3ccccc23)CC1 is lower in “hERG current change (%, negative = inhibition) at 10uM” value: -1.89% for the first, -56% for the second.

First: CN1CCN(c2nc(-c3ccncc3)nc3ccccc23)CC1
Second: c1ccc2c(N3CCCC3)nc(-c3ccncc3)nc2c1
The “hERG current change (%, negative = inhibition) at 10uM” value of the first is lower: -67.4% for the first, -56.9% for the second.

Compared with Cc1ccc(S(=O)(=O)c2cnc(-c3ccccc3)nc2N2CCN(C)CC2)cc1, CN1CCN(c2nc(-c3ccccc3)ncc2S(=O)(=O)c2ccccc2)CC1 is lower in “hERG current change (%, negative = inhibition) at 10uM” value: -49.1% for the first, -63.2% for the second.

Compared with O=[N+]([O-])c1cnn(-c2nc(-c3ccccc3)cc(C(F)(F)F)n2)c1, c1cncc(-c2nc(N3CCOCC3)c3ccccc3n2)c1 is lower in “hERG current change (%, negative = inhibition) at 10uM” value: 8.82% for the first, -17% for the second.

First: N/C(=N\OS(=O)(=O)c1ccc2ccccc2c1)c1cccnc1
Second: O=S(=O)(/C=C/c1ccccc1)N1CCN(c2nc(-c3cccnc3)nc3ccccc23)CC1
The “hERG current change (%, negative = inhibition) at 10uM” value of the first is higher: 5.24% for the first, -23.6% for the second.

Compared with COc1ccc([N+](=O)[O-])cc1N(CC(=O)O)S(C)(=O)=O, CN(C)CCCNC(=O)/C(=C\C=C\c1ccccc1)NC(=O)c1ccc([N+](=O)[O-])cc1 is lower in “hERG current change (%, negative = inhibition) at 10uM” value: 13.7% for the first, -71.2% for the second.

First: O=C(O)CC1NC(=O)N(c2ccc(Cl)cc2)C1=O (centres unmarked)
Second: Nc1c(N=O)c(=O)[nH]c(=O)n1-c1ccccc1
The “hERG current change (%, negative = inhibition) at 10uM” value of the first is higher: 19.5% for the first, 10.2% for the second.

First: CSc1nc(N2CCOCC2)c2c3c(sc2n1)CCCC3
Second: c1ccc2c(N3CCOCC3)nc(-c3ccncc3)nc2c1
The “hERG current change (%, negative = inhibition) at 10uM” value of the first is higher: -2.32% for the first, -31.3% for the second.

Going from O=C1c2ccccc2COc2ccc(O)cc21 to CC(C)N(Cc1ccc(F)cc1)C(=O)c1cc2ccccc2oc1=O, the “hERG current change (%, negative = inhibition) at 10uM” value rises from 10.9% to 19.5%.

Compared with CN1CCN(/N=C/c2cccc(Cl)c2Cl)CC1.Cl, Cc1ccc(-c2nc(N3CCN(C)CC3)c3ccccc3n2)cc1.Cl is lower in “hERG current change (%, negative = inhibition) at 10uM” value: 6.09% for the first, -59.9% for the second.

First: O=S(=O)(c1cccs1)N1CCCc2cccc(O)c21
Second: CC(C)(C)C(=O)Nc1nc2c(s1)CN(Cc1ccccc1)CC2
The “hERG current change (%, negative = inhibition) at 10uM” value of the first is lower: 7.34% for the first, 14.2% for the second.

Compared with COc1ccc(OC)c(-n2cc3c(=O)n(C)c(=O)n(C)c3c2)c1, COc1ccc(-c2nnc(SCC3CCCO3)n2C)cc1 (centres unmarked) is higher in “hERG current change (%, negative = inhibition) at 10uM” value: -8.58% for the first, 0.931% for the second.

Compared with Cc1ccc(-c2nnc(-c3ccccc3)c(N3CCOCC3)n2)cc1, CN1CCN(c2nc(-c3ccc(Br)cc3)nnc2-c2ccccc2)CC1 is lower in “hERG current change (%, negative = inhibition) at 10uM” value: -30% for the first, -63.5% for the second.

Compared with Brc1ccc(-c2nnc(-c3ccccc3)c(N3CCSCC3)n2)cc1, CN1CCN(c2nc(-c3ccc(C(C)(C)C)cc3)nc3ccccc23)CC1.Cl is lower in “hERG current change (%, negative = inhibition) at 10uM” value: 4.62% for the first, -2.05% for the second.

Compared with c1cncc(-c2nc(N3CCCCCC3)c3ccccc3n2)c1, c1ccc(-c2nc(C3CCCCC3)c3ccccc3n2)cc1 is higher in “hERG current change (%, negative = inhibition) at 10uM” value: -92.9% for the first, 10.7% for the second.

Compared with CCCOc1ccc(-c2nc(N3CCN(C)CC3)c3ccccc3n2)cc1, Cc1ccc(-c2nc(N(C)C3CCN(C)CC3)c3ccccc3n2)cc1 is lower in “hERG current change (%, negative = inhibition) at 10uM” value: -21.6% for the first, -24.4% for the second.

Going from Cc1cc(NS(=O)(=O)c2ccc(NC(=O)c3ccc(Cl)cc3Cl)cc2)no1 to CC(Sc1nnc2ccccn12)C(=O)Nc1ccc(Cl)cn1 (centres unmarked), the “hERG current change (%, negative = inhibition) at 10uM” value falls from 24.4% to -1.5%.

Going from O=C(N=C1SC2CS(=O)(=O)CC2N1c1ccccc1F)C1CCCCC1 (centres unmarked) to O=C(NCc1ccccn1)C1CCN(S(=O)(=O)N2CCCC2)CC1, the “hERG current change (%, negative = inhibition) at 10uM” value falls from 8% to -8.11%.

First: NS(=O)(=O)c1ccc(CCNC(=O)C2CCN(c3ncnc4c3nc3n4CCCCC3)CC2)cc1
Second: CN1CCC(N(C)c2nc(-c3ccccc3)nc3ccccc23)CC1
The “hERG current change (%, negative = inhibition) at 10uM” value of the first is higher: 9.07% for the first, -70.4% for the second.

First: CC(C)(C)NC(=O)/C(=C\C=C\c1ccccc1)NC(=O)c1ccc([N+](=O)[O-])cc1
Second: CNC(=O)/C(=C\C=C\c1ccccc1)NC(=O)c1ccc([N+](=O)[O-])cc1
The “hERG current change (%, negative = inhibition) at 10uM” value of the first is higher: -35.1% for the first, -77.6% for the second.

Going from O=C(O)CCNC(=O)/C(=C/C=C/c1ccccc1)NC(=O)c1ccccc1 to CCCCOc1ccc(C(=O)N/C(=C/C=C/c2ccccc2)C(=O)NCCO)cc1, the “hERG current change (%, negative = inhibition) at 10uM” value falls from 16.6% to -9.18%.

Going from CCCCOc1ccc(C(=O)N/C(=C/C=C/c2ccccc2)C(=O)O)cc1 to CCCCOc1ccc(C(=O)N/C(=C/C=C/c2ccccc2)C(=O)NC)cc1, the “hERG current change (%, negative = inhibition) at 10uM” value falls from 19.8% to -75.2%.

With CCCCOc1ccc(C(=O)N/C(=C/C=C/c2ccccc2)C(=O)NCCCO)cc1 the “hERG current change (%, negative = inhibition) at 10uM” value was -28.7%.
